Source: PubChem BioAssay AID1159580 (chemical genetic matrix, 2015)
“And” between values parts separate entries of the source, which are not always exact repeats. Identical values can stand only once. Out of some 5,500 compounds screened, about 2,000 (36%) were called active. Inconclusive results (about 18%) are left out. No stated cut-off is given here; in the data, active means normalized growth mostly below about 0.91 (no sharp cut-off); inconclusive means no clear call, values can overlap the other calls; inactive means mostly above about 0.92. This is one part of the list.

Experiment: chemical genetic growth profiling, strain panel (AID 1159580);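 further: tested at 20 µM; growth read once vehicle control cultures reached saturation at 30 °C; 1 = growth at the plate median or of vehicle wells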
Details: S. cerevisiae deletion strains, growth OD

Measured: normalized growth

CCCCCCCCCCCCCCCCCCOCC(O)CO (configuration not stated)
inactive: locus YAL013W, strain DEP1, stronger effect = lower value 1.01 | locus YAL021C, strain ccr4, stronger effect = lower value 1.01 | locus YAL026C, strain drs2, stronger effect = lower value 1 | locus YAL030W, strain snc1, stronger effect = lower value 0.991 | locus YBL061C, strain skt5, stronger effect = lower value 0.987 | locus YBR009C, strain hhf1, stronger effect = lower value 0.959 | locus YBR021W, strain FUR4, stronger effect = lower value 1.03 | locus YBR023C, strain chs3, stronger effect = lower value 0.99 | locus YBR171W, strain sec66, stronger effect = lower value 0.999 | locus YBR229C, strain ROT2, stronger effect = lower value 1.01 | locus YBR231C, strain swc5, stronger effect = lower value 0.981 | locus YBR279W, strain paf1, stronger effect = lower value 0.992 | locus YCL011C, strain gbp2, stronger effect = lower value 0.988 | locus YCL016C, strain dcc1, stronger effect = lower value 0.994 | locus YCL029C, strain bik1, stronger effect = lower value 1.01 | locus YCL061C, strain MRC1, stronger effect = lower value 0.996 | locus YCL069W, strain vba3, stronger effect = lower value 0.998 | locus YCR088W, strain abp1, stronger effect = lower value 0.997 | locus YDL005C, strain med2, stronger effect = lower value 0.989 | locus YDL035C, strain GPR1, stronger effect = lower value 1.02 | locus YDL040C, strain nat1, stronger effect = lower value 0.973 | locus YDL074C, strain BRE1, stronger effect = lower value 1.06 | locus YDL101C, strain DUN1, stronger effect = lower value 1.01 | locus YDL185W, strain tfp1, stronger effect = lower value 1.02 | locus YDL192W, strain arf1, stronger effect = lower value 1.01 | locus YDR001C, strain nth1, stronger effect = lower value 0.995 | locus YDR069C, strain doa4, stronger effect = lower value 0.973 | locus YDR101C, strain arx1, stronger effect = lower value 1.04 | locus YDR137W, strain rgp1, stronger effect = lower value 0.987 | locus YDR150W, strain NUM1, stronger effect = lower value 0.998 | locus YDR159W, strain sac3, stronger effect = lower value 0.952 | locus YDR162C, strain NBP2, stronger effect = lower value 0.991 | locus YDR195W, strain ref2 0.951 | locus YDR297W, strain sur2, stronger effect = lower value 0.995 | locus YDR318W, strain mcm21, stronger effect = lower value 0.986 | locus YDR334W, strain swr1, stronger effect = lower value 0.994 | locus YDR335W, strain msn5, stronger effect = lower value 1 | locus YDR388W, stronger effect = lower value 1.01 | locus YDR392W, strain spt3, stronger effect = lower value 0.858 | locus YDR502C, strain sam2, stronger effect = lower value 1.02 | locus YEL003W, strain gim4, stronger effect = lower value 0.998 | locus YEL037C, strain rad23, stronger effect = lower value 1 | locus YEL061C, strain CIN8 (second series), stronger effect = lower value 0.992 | locus YEL061C, strain CIN8, stronger effect = lower value 1.01 | locus YER015W, strain faa2, stronger effect = lower value 0.989 | locus YER016W, strain bim1, stronger effect = lower value 0.994 | locus YER110C, stronger effect = lower value 1.01 | locus YER111C, strain swi4, stronger effect = lower value 0.979 | locus YER155C, strain BEM2 (second series), stronger effect = lower value 0.948 | locus YER155C, strain BEM2, stronger effect = lower value 1.01 | locus YER167W, strain BCK2, stronger effect = lower value 1 | locus YFR010W, strain ubp6, stronger effect = lower value 1.01 | locus YGL078C, strain dbp3, stronger effect = lower value 1.02 | locus YGL086W, strain mad1, stronger effect = lower value 1.05 | locus YGL167C, strain pmr1, stronger effect = lower value 0.986 | locus YGL173C, strain kem1, stronger effect = lower value 0.984 | locus YGL227W, strain vid30, stronger effect = lower value 0.985 | locus YGL240W, strain doc1, stronger effect = lower value 0.966 | locus YGL248W, strain PDE1, stronger effect = lower value 1 | locus YGL253W, strain hxk2, stronger effect = lower value 1 | locus YGR135W, strain pre9, stronger effect = lower value 0.968 | locus YGR252W, strain gcn5, stronger effect = lower value 0.969 | locus YHR013C, strain ard1, stronger effect = lower value 0.938 | locus YHR027C, strain rpn1, stronger effect = lower value 0.998 | locus YHR030C, strain SLT2, stronger effect = lower value 1.01 and 1.02 | locus YHR079C, strain IRE1 (second series), stronger effect = lower value 1 | locus YHR079C, strain IRE1, stronger effect = lower value 0.993 | locus YHR094C, strain hxt1, stronger effect = lower value 1.01 | locus YHR129C, strain ARP1, stronger effect = lower value 1.01 | locus YHR142W, strain chs7, stronger effect = lower value 1.04 | locus YHR200W, strain rpn10, stronger effect = lower value 1.01 | locus YIL066C, strain RNR3, stronger effect = lower value 1.01 | locus YIL073C, strain SPO22, stronger effect = lower value 1.01 | locus YIL125W, strain kgd1, stronger effect = lower value 1.01 | locus YIR030C, strain dcg1, stronger effect = lower value 1 | locus YJL092W, strain hpr5, stronger effect = lower value 0.999 | locus YJL095W, strain BCK1 (second series), stronger effect = lower value 0.998 | locus YJL095W, strain BCK1, stronger effect = lower value 1.02 and 0.984 | locus YJL115W, strain asf1, stronger effect = lower value 0.987 | locus YJL129C, strain trk1, stronger effect = lower value 0.984 | locus YJL134W, strain LCB3, stronger effect = lower value 0.997 | locus YJL154C, strain vps35, stronger effect = lower value 0.992 | locus YJL164C, strain tpk1, stronger effect = lower value 1 | locus YJL166W, strain qcr8, stronger effect = lower value 0.99 | locus YJL168C, strain set2, stronger effect = lower value 0.999 | locus YJL187C, strain SWE1 (second series), stronger effect = lower value 1.03 | locus YJL187C, strain SWE1, stronger effect = lower value 0.996
